SMILES strings stand for the structures. The campaign covered roughly 330,000 compounds. About 4,100 (1.2%) were called active. The sample holds actives, similar compounds and a random draw of the others, so the mix is not that of the screen. Cut-off read from the data, not from the text of the source: active = inhibition above about 50%; inactive = the rest.

The target of this assay is Sentrin-specific protease 8 (Homo sapiens) (UniProt Q96LD8). Put plainly: blockers of human SENP8 peptidase activity – biochemical, luminescence, primary screen (AID 2540). The settings on record: purified SENP8, Z-RLRGG-aminoluciferin cleavage, at 10 µM, hits give high values.
Chain of Sentrin-specific protease 8 (Homo sapiens) (Q96LD8 whole entry, looked up): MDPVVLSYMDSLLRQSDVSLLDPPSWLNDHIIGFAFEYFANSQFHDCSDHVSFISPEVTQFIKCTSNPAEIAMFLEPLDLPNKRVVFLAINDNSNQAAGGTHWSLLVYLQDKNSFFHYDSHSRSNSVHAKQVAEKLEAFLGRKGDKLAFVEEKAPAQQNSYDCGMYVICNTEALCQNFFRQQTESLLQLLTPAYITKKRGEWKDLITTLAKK
In general, inhibition refers to the change of the read-out against control, counted positive when it falls. Regarding `Brc1ccc(-c2noc(-c3ccccc3)n2)o1`, the inhibition was 73% (active).
Then `Cc1ccc(N/C=C/C(=O)c2ccccc2)cc1C`, with 88.8% (active); and `O=C(Nc1ccccc1)Nc1ccccc1C(=O)NCc1ccco1`, with 65.9% (active).
Then `CN(Cc1c(F)cccc1Cl)C(=O)CNC(=O)c1ccc2c(c1)OCO2`, with -2.64% (inactive).
Consider `Cc1ccc(C(c2nnnn2CS(=O)(=O)c2ccc(C)cc2)N2CCC(C)CC2)cc1` (stereo not drawn), for which the inhibition is 4.98% (inactive).
Then `CCCc1cc(C(=O)Nc2ccc(Cl)cn2)cs1`, with 66.2% (active); and `CCN(C(=O)CSc1nnc(-c2ccncc2)o1)c1ccccc1`, with -5.88% (inactive); and `O=C1c2ccccc2C(=O)N1Cc1cc(-c2ccccc2Cl)no1`, with 2.3% (inactive).
The value for `N/C(=N\OC(=O)CC1CCCCC1)c1ccccc1` was 18.2% (inactive).
For `CCN(C(=O)COc1cccnc1[N+](=O)[O-])C1CCS(=O)(=O)C1` (stereo not drawn), the inhibition is 1.37% (inactive).
In the case of `COc1ccc(NS(=O)(=O)c2cc(C(=O)Nc3ccccc3C(=O)O)ccc2C)cc1`, the inhibition was -12.1% (inactive).
The value for `Cc1ccc(C)c(NC(=O)CN(C)C(=O)c2ccc3ncsc3c2)c1` was -13.6% (inactive); that for `CN(CCO)c1ccc(/C=N/Nc2nncc3ccccc23)cc1` was 94.9% (active); that for `O=C(c1ccccc1)C(Cn1cncn1)C(Sc1ccccc1)c1ccccc1` (stereo not drawn) was -0.476% (inactive).
In the case of `O=C(CCCCO)c1ccc(O)c(Cl)c1`, the inhibition is -4.6% (inactive).
Then `COc1ccc(CCNc2cc(N3CCN(C(=O)c4ccccc4OC)CC3)ccc2[N+](=O)[O-])cc1OC`, with -3.35% (inactive).
Turning to `CC(C)Oc1ccc(C(=O)NCC(=O)Nc2ccc3c(c2)CCC3)cc1`, the inhibition was 6.91% (inactive).
Then `Cc1ccsc1C(=O)NC1CCCCC1C` (stereo not drawn), with -2.42% (inactive); and `COc1ccc(N(CC(=O)NC2CCCC2)C(=O)CS(=O)CC(=O)Nc2ccc3c(c2)OCO3)cc1` (stereo not drawn), with -16.6% (inactive); and `COc1ccc(CN2CCN(C(=O)c3cc(C4CC4)nn3-c3ccccc3)CC2)cc1F`, with -8.29% (inactive).
The value for `O=C(Nc1ccn(Cc2ccccc2F)n1)c1ccc(COc2ccc(Cl)cc2Cl)o1` was 8.53% (inactive); that for `O=c1[nH]c(CN2CCOCC2)nc2scc(-c3ccccc3)c12` was 1.83% (inactive); that for `CCOc1ccc(C(O)Cc2nc3ccccc3n2C)cc1` (stereo not drawn) was 1.07% (inactive).
Then `COc1ccc(-c2sc3ccccc3c2-c2ccc(OCCN3CCOCC3)cc2)cc1`, with 8% (inactive); and `Cc1nc(NC(=O)c2ccc3c(c2)OCCO3)ccc1Br`, with 74.8% (active); and `COc1cc(-c2nnc(Cn3cc(C(F)(F)F)ccc3=O)o2)cc(OC)c1OC`, with -4.14% (inactive).
With `CCn1nc(C)c(/C=N/NC(=O)Cc2ccc(Cl)cc2)c1C`, the inhibition is -9.56% (inactive).
The value for `CC(=NCc1ccco1)c1c(C(F)(F)F)[nH]n(-c2nc3ccccc3s2)c1=O` was 94.7% (active).
The value for `N#Cc1ccc(OCC(=O)NC(=O)NC2CCS(=O)(=O)C2)cc1` (stereo not drawn) was 0.761% (inactive); that for `CNS(=O)(=O)c1cccc(C(=O)OCC(=O)N2c3ccccc3NC(=O)C2(C)C)c1` was -16.6% (inactive); that for `O=C(Nc1ccc(C2CC2(Cl)Cl)cc1)c1cccc([N+](=O)[O-])c1` (stereo not drawn) was 50.5% (active).
The value for `O=C(CCc1ccccc1)Nc1ccc(NC(=O)C2CC2)nc1` was -0.592% (inactive); that for `CSc1ccc(/C=N\NC(=O)CC(=O)NC(C)C)cc1` was 5.31% (inactive).
`CC(=O)N1CC(C)c2scc(C)[n+]2-c2ccccc21` (stereo not drawn): the inhibition was 0.506% (inactive).
Then `CCC(C)NC(=O)/C=C/c1ccc(S(=O)(=O)NCc2ccco2)cc1` (stereo not drawn), with -7.51% (inactive); and `O=C(Nc1cccc2cccnc12)c1cccc(Cl)c1`, with 8.84% (inactive); and `COC(=O)c1cccc(N(CC(=O)NCC2CCCO2)C(=O)CCC(=O)Nc2cc(C)on2)c1` (stereo not drawn), with -7.21% (inactive).
The value for `O=c1c2cc(-c3ccccc3)sc2nc2n1N=C(c1cccs1)CS2` was 57.5% (active); that for `O=C(O)CN1C(=O)CC(Cc2ccccc2)C1=O` (stereo not drawn) was 4.48% (inactive).
Then `CC(NC(=O)c1cc2cc(Cl)ccc2oc1=N)c1ccccc1` (stereo not drawn), with -6.62% (inactive); and `CC(=O)c1cc2c(cc1NC(=O)CN1CCCCCC1)OCO2`, with 6.92% (inactive).
For `CCc1ccc(NC(=O)CCNS(=O)(=O)c2cccs2)cc1`, the inhibition is -0.839% (inactive).
The value for `Cc1ccc(C)c(-n2c(SCC(=O)O)nc3sc4c(c3c2=O)CCCC4)c1` was -9.61% (inactive); that for `CC(=O)Oc1ccc2c(=O)oc(-c3ccc([N+](=O)[O-])cc3)nc2c1` was 94.9% (active).
The value for `CC(=O)c1cccc(NC(=O)c2cc(C)nn2-c2ccccc2)c1` was -2.45% (inactive); that for `Cc1cccc(C)c1Nc1nnc(SCC(=O)Nc2sccc2C#N)s1` was 9.07% (inactive).
As for `O=C(Nc1c2c(nn1-c1ccc(F)cc1)CS(=O)C2)C12CC3CC(CC(C3)C1)C2` (stereo not drawn), the inhibition was -3.44% (inactive).
The value for `COc1ccc(F)cc1C(=O)C1CCCN(C(=O)CCc2ccccn2)C1` (stereo not drawn) was 29.7% (inactive); that for `Cc1ccc(NC(=O)Nc2nnc(-c3ccncc3)s2)cc1` was -9.37% (inactive).
The value for `O=C(Nc1nnc(C2CC2)s1)c1cc(Cl)sc1Cl` was -4.61% (inactive).
Then `CN(c1ccc2nc3ccccc3c(=O)n2n1)C1CCCCC1`, with 92.6% (active).
For `O=C(Nc1ccc(O)cc1)c1ccc(NC(=O)c2ccco2)cc1`, the inhibition was -13.6% (inactive).
Then `O=C(Nc1c2c(nn1-c1ccccc1)CS(=O)(=O)C2)C1CCCC1`, with -3.98% (inactive); and `Cc1onc(C(=O)Nc2ccc3c(c2)OCO3)c1[N+](=O)[O-]`, with -9.15% (inactive); and `N=c1oc2ccccc2cc1C(=O)N/N=C/c1ccccc1`, with 86.5% (active).
The value for `N#Cc1ccc(S(=O)(=O)NCC(=O)OCC(=O)NCCc2ccccc2)cc1` was 2.9% (inactive); that for `O=C(COC(=O)c1ccncc1)Nc1ccc2c(c1)OCO2` was 8.05% (inactive).
The value for `COc1ccc(/C=C2\SC(=O)N(CCC(=O)NC3CCS(=O)(=O)C3)C2=O)cc1` (stereo not drawn) was 2.13% (inactive); that for `Oc1c(C=Nc2cccc3nsnc23)ccc2ccccc12` was 75.8% (active).
Consider `Cc1ccc(OCc2nc3ccccc3n2C)cc1`, for which the inhibition was 51.5% (active).
Then `CC(=O)N1CCN(C(=O)c2cccc(S(=O)(=O)Nc3ccc(C)cc3)c2)CC1`, with -6.08% (inactive); and `COc1ccc(OC)c(NC(=O)c2cnn(-c3ccccc3Cl)c2NC(=O)c2ccco2)c1`, with 7.71% (inactive); and `Cc1noc(C)c1COC(=O)COc1ccc(-c2ccccc2)cc1`, with -5.47% (inactive).
The value for `CCCCNC(=O)C1CCCNC1=O` (stereo not drawn) was -10.4% (inactive).
Then `O=C(Nc1cccc2ccccc12)c1onc2c1CCCC2`, with 71.5% (active); and `O=C(NCC1CCCO1)c1cc2c(s1)CCCC2` (stereo not drawn), with 0.761% (inactive); and `CCCCC(CC)C(=O)Nc1ccc(Cl)cn1` (stereo not drawn), with 7.93% (inactive).
In the case of `COc1ccc(Nc2nc(-c3ccccc3)cs2)cc1`, the inhibition is 82.8% (active).
Then `COC(=O)c1ccc(C)c(NC(=O)C2CC(=O)N(C3CCCC(C)C3C)C2)c1` (stereo not drawn), with -6.55% (inactive).
The value for `CC(C)N(C(=O)Cn1cc(SCC(=O)N2CCCC2)c2ccccc21)C(C)C` was 55.6% (active).
The value for `CCCc1ccc(OCCNC(=O)c2ccco2)cc1` was 2.92% (inactive); that for `CCC(C)Cn1c(O)cc2nn(-c3nc4ccccc4s3)c(=O)c-2c1C` (stereo not drawn) was 48% (inactive).
`O=C(COC(=O)c1ccc(F)cc1)Nc1ccc2c(c1)OCO2`: the inhibition is -15.4% (inactive).
Then `CC(=O)c1ccc(S(=O)(=O)NC2CC(=O)N(c3ccc4c(c3)OCCO4)C2)cc1` (stereo not drawn), with -4.2% (inactive); and `Cc1ccc(NC(=O)CSc2nnc(CNC(=O)c3ccccc3F)o2)cc1`, with 0.136% (inactive); and `NC(=O)[C@H]1CC2(CC(c3cccc(NC(=O)[C@H]4CCC(=O)N4)c3)=NO2)CN1C(=O)c1ccccc1C(=O)c1ccccc1` (stereo partly drawn), with 2.84% (inactive).
Then `CCOC(=O)C1CCCCN1Cc1ccc(OC)c(OC)c1OC` (stereo not drawn), with -0.162% (inactive).
Consider `CCCCOc1ccc(-c2ncc(C(=O)OCC)c(N)n2)cc1`, for which the inhibition was -12.4% (inactive).
The value for `CCc1ccc(Oc2coc3cc(O)ccc3c2=O)cc1` was -15.7% (inactive); that for `COCCN(CCOC)S(=O)(=O)NC[C@H]1O[C@@H](n2cnc3c(N)ncnc32)[C@H](O)[C@@H]1O` was 3.39% (inactive); that for `O=C(Nc1nnc(S(=O)(=O)N2CCCCCC2)s1)c1cccc(Br)c1` was 71.5% (active).
Then `COc1ccc(/C=N/Nc2ccccc2C(=O)O)cc1`, with 96.1% (active); and `CC1CN(S(=O)(=O)c2ccc(C(=O)Nc3sccc3C(N)=O)cc2)CC(C)O1` (stereo not drawn), with -3.19% (inactive); and `CCOc1ccc(-n2c(SCC(N)=O)nnc2-c2ccco2)cc1`, with -1.84% (inactive).
The value for `CC(C)C(=O)Nc1ccc(C(=O)NNC(=O)c2cccs2)cc1` was -0.29% (inactive); that for `CSc1cccc(NC(=O)CSc2ccccc2)c1` was -14.5% (inactive); that for `Nc1nc(NCc2ccccc2)n(-c2ccccc2)n1` was 4.17% (inactive).
Take `COc1cccc(NC(=O)c2ccc3c(SCC(=O)O)c4c(nc3c2)CCCC4)c1`: the inhibition is -3.32% (inactive).
As for `COc1cc(NC(=S)NCCSc2ccc(C)cc2)cc(OC)c1`, the inhibition is -1.13% (inactive).
The value for `O=C(Nc1ncc([N+](=O)[O-])s1)C1COc2ccccc2O1` (stereo not drawn) was 95.6% (active); that for `O=C(CN1C(=O)NC2(CCOc3ccccc32)C1=O)Nc1cccc([N+](=O)[O-])c1` (stereo not drawn) was 7.44% (inactive); that for `CCOc1ccc(S(=O)(=O)N2CCC(C(=O)NCC(=O)Nc3cccc(Cl)c3C)CC2)cc1` was 3.22% (inactive).
The value for `O=C(CN(c1ccccc1)S(=O)(=O)c1ccc(Cl)cc1)Nc1ccccc1C(=O)N1CCCC1` was 2.45% (inactive).
Regarding `CCOC(=O)c1cnc(COc2ccccc2Cl)[nH]c1=O`, the inhibition was -10.8% (inactive).
The value for `O=C(NCCCN1CCOCC1)c1cnn2c(-c3ccccc3)cc(-c3ccccc3)nc12` was -0.117% (inactive).
The value for `COC(=O)c1c(NC(=O)c2ccccc2F)sc2c1C(C(=O)OC)CC2` (stereo not drawn) was -3.54% (inactive); that for `O=C(c1cnn(-c2ccc(Cl)cc2)c1)c1ccccc1O` was 91.4% (active); that for `CC(C)n1c(COc2ccccc2)nc2ccccc21` was -6.45% (inactive).
